CendR NRP1 mod: modulators of CendR peptide binding to NRP-1, primary screen, biochemical, fluorescence polarization, uHTS; FAM-RPARPAR peptide binding to NRP-1; inhibition, % at 25 µM; actives 0.85% (n = 360,000);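 active means inhibition or corrected inhibition above about 18%, plus a signal ratio from 0.5 to 1.5, limit read from the data, passing the limit was not always enough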
SKN-1 block: suppressors of acrylamide-induced Pgst-4::GFP reporter in worms, primary screen, SKN-1 inhibitor project, whole organism, uHTS, GFP/RFP fluorescence ratio, strain VP596; C. elegans VP596 Pgst-4::GFP/RFP ratio, 24 h; inhibition, % at 21.8 µM; actives 0.49% (n = 360,000);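 active means interference check ratio from 0.5 to 1.5 plus GFP to RFP signal ratio inhibition reaching or exceeding a fixed threshold, cut at about 30% in these data, passing the limit was not always enough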
MEKK2wt PB1 HTS: modulators of MEK5 binding to wildtype MEKK2, primary screen, biochemical, multiplex bead flow cytometry, Alexa488-MEK5 | Mitogen-activated protein kinase kinase kinase 2 (Homo sapiens), Q9Y2U5 | Alexa488-MEK5 binding to MEKK2 WT; actives lie on both sides | binding response (% of control), % at 10 µM | actives 1.1% (n = 290,000) | AID 1531, 2009; in the data active means binding response below about 67% or above about 130%
MEKK3 PB1 HTS: modulators of MEKK3-MEK5 PB1 binding, primary screen, biochemical, wildtype MEKK3, multiplex bead flow cytometry, Alexa488-MEK5 | Mitogen-activated protein kinase kinase kinase 3 (Homo sapiens), Q99759 | bead-based flow cytometry, Alexa488-MEK5 binding to MEKK3; actives lie on both sides; 0 = blocked by unlabeled MEK5, 100 = vehicle | binding response (% of control), % at 10 µM | actives 1.4% (n = 290,000) | AID 1529, 2009;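 active means binding response more than 3 SD above or below the average of its plate-row segment, actives on both sides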;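 further: Alexa488 bead fluorescence after subtracting the streptavidin-only scavenger bead signal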
Target sequence (Q99759 whole entry, looked up): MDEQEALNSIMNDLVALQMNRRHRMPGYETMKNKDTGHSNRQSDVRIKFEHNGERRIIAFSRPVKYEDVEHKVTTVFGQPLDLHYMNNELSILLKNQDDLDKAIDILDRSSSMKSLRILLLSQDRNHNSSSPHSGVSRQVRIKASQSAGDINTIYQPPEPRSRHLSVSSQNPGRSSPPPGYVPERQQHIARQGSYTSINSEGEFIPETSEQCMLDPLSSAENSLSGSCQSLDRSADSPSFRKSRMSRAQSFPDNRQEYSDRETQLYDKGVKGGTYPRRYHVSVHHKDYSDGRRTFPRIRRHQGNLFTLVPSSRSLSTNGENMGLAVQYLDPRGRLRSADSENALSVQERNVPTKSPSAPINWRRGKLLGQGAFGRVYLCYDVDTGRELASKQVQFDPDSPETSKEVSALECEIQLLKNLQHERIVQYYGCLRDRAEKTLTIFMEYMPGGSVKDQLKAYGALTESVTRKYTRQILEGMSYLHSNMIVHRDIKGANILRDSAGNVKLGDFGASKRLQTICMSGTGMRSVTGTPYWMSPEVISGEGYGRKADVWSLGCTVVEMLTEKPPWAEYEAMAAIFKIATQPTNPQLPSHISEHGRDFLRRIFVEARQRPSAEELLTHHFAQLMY
MEKK2mut PB1 HTS: MEK5 binding signal on mutant MEKK2 PB1, primary screen, biochemical, multiplex bead flow cytometry, Alexa488-MEK5. percent response, % at 10 µM. actives 0.35% (n = 290,000). Alexa488-MEK5 binding to MEKK2 mutant. AID 1530, 2009; in the data active means percent response above about 24%, passing the limit was not always enough
Starred values were filed as active, the others as inactive; x = no result shown; [ ] = dose if it differs, or a comment. An excerpt weighted towards active compounds, which were near 3.2% of everything screened.

SMILES	CendR NRP1 mod	SKN-1 block	MEKK2wt PB1 HTS	MEKK3 PB1 HTS	MEKK2mut PB1 HTS
CN1CCN(C(=O)c2ccc(-c3cnc4cccnn34)cc2)CC1	8	-3	x	x	x
CC(=O)N1N=C(c2c(-c3ccccc3)c3cc(Br)ccc3[nH]c2=O)CC1c1ccco1 (stereo not drawn)	24*	10	100	99	3
O=C(Nc1ccccc1)C1CC(=O)N(C2CCCCC2)C1 (stereo not drawn)	-14	42*	100	101	6
CSCCNC(=O)C1(C)CCN1C(=O)CCc1ccccc1 (stereo not drawn)	-14	2	x	x	x
COc1ccc(S(=O)(=O)N2CCC(C(=O)NN3CCCCC3)CC2)cc1OC	7	5	x	x	x
COc1ccc(NC(=O)C2Cc3ccccc3CN2C(=O)c2ccccc2)cn1 (stereo not drawn)	25*	-13	107	106	3
O=C(N=C1c2ccccc2CN1c1ccccc1)c1cccc([N+](=O)[O-])c1	4	6	5.0*	95	4
COC(=O)CCC(=O)Nc1ccccc1C(N)=O	0	-8	103	101	5
Cc1ccc(CCNC(=O)c2coc3nc4ccccc4nc23)cc1	-57	37*	x	x	x
COc1ccc(C(C)(O)c2nc(-c3cccc(C(C)C)c3)cs2)cc1 (stereo not drawn)	-1	6	x	x	x
CCCCn1c(NC(=O)c2ccccc2)c(C#N)c2nc3ccccc3nc21	-67	10	x	x	x
CCC[C@H]1CN(c2ccc(OC)cc2)C(=O)[C@@H]1CC(=O)NC	-12	-3	x	x	x
CCCN(C)C1CN(Cc2cn(Cc3ccccc3)nn2)S(=O)(=O)C1 (stereo not drawn)	-4	-1	x	x	x
COCCCNC(=S)NC1CC2CCC(C1)N2Cc1ccccc1 (stereo not drawn)	48*	-3	108	102	-7
O=C(c1ccccc1)C1CC1c1ccccc1 (stereo not drawn)	38*	5	x	x	x
C/C(=N/NC(=O)c1cccc(N2CCCC2=O)c1)c1ccc(Br)cc1	24	-4	105	101	0
COc1ccc(/C=N/NC(=O)CCn2cnc(-c3ccccc3)c2-c2ccccc2)cc1	-2	1	106	150*	2
CC1CCCC(NC(=O)CCC(=O)c2ccc(F)cc2)C1C (stereo not drawn)	26*	-8	105	106	0
COc1ccc(C(=O)C2CC2c2ccc3c(c2)OCO3)cc1 (stereo not drawn)	28*	-3	98	103	-6
N#C/C(=C\c1ccc(OC(=O)c2ccc(Br)s2)cc1)c1nc2ccccc2[nH]1	12	-9	100	101	0
CCC1CCCCN1CCCNC(=O)c1cc2c(=O)oc3ccc(C)cc3c2s1 (stereo not drawn)	3	19	153*	102	14
C/C(CC(=O)N1CCN(C=O)CC1)=N\NC(=O)c1cccc([N+](=O)[O-])c1	1	10	15*	108	5
O=C(COC(=O)c1ccc(F)c([N+](=O)[O-])c1)NC(=O)NCc1ccccc1	22*	-4	x	x	x
N#CC1CCCc2c1[nH]c1ccc([N+](=O)[O-])cc21 (stereo not drawn)	14	8	86	88	-23
CC(C)CCOc1ccc(C(=O)NCC(c2ccco2)N(C)C)cc1 (stereo not drawn)	0	-38	104	102	6
SMILES	CendR NRP1 mod	SKN-1 block	MEKK2wt PB1 HTS	MEKK3 PB1 HTS	MEKK2mut PB1 HTS
Cc1ccc(C(=O)CSc2nc(O)cc(=O)[nH]2)cc1C	7	3	108	107	13
CCCS(=O)(=O)NC(=O)C1(C)CCN(C(=O)c2ccccc2Br)C1 (stereo not drawn)	-7	-1	x	x	x
O=C(CN(C(=O)CNC(=O)c1ccco1)c1ccc2c(c1)OCCO2)NC1CCCC1	21*	-13	102	105	2
CCOc1ccccc1CNC(=O)C1CCCN(c2nc3ccccc3o2)C1 (stereo not drawn)	x	x	74	68*[inhibitor]	-14
O=C(NC1CCCC1)c1nc(-c2ccco2)oc1-c1ccccc1	7	9	x	x	x
CCCCCC1=C(C(=O)OC)C(C(=O)OCC)N(S(=O)(=O)C(F)(F)F)c2ccccc21 (stereo not drawn)	14	3	x	x	x
O=C1NC[C@@H](c2ccccc2)OC(=O)[C@@H](Cc2ccc(F)cc2)CC/C=C/C[C@@H]1CC(=O)N(CCO)Cc1ccccc1	31*	30	x	x	x
CCc1ccccc1-n1nnnc1SCC(=O)Nc1ccc(N2CCN(C)CC2)cc1	10	-3	104	100	4
COc1c(O)cccc1[C@H](O)C1CCN(CCc2ccc(F)cc2)CC1	43*	4	106	106	4
c1ccc(COC2COC3C(OCc4ccccc4)COC23)cc1 (stereo not drawn)	12	5	x	x	x
COc1ccc(N=Nc2cc(C)c(O)c(CN3CCCCC3)c2)cc1	-7	50*	108	101	12
O=C(CC[C@H]1O[C@@H](n2cnc3c(NC(=O)c4ccccc4)ncnc32)[C@H](O)[C@@H]1O)NCC(F)(F)F	20*	3	x	x	x
CCCNC(=O)C1(C)CCCN(Cc2c3ccccc3nn2C)C1 (stereo not drawn)	-8	0	x	x	x
O=C1C(C=NCCN2CCOCC2)=C(O)c2ccccc21	27*	-4	102	106	0
O=C(NCC(=O)N1CCCCCCC1)c1ccc(Cl)c(Cl)c1	-8	9	x	x	x
COc1ccc(CN(C)C(=O)c2cccc(NS(=O)(=O)c3ccccc3)c2)cc1F	9	2	100	99	-1
O=C(Nc1ccc(-c2cn3ccsc3n2)cc1)C1COc2ccccc2O1 (stereo not drawn)	-12	36*	97	95	-3
C=CCn1cc(-c2cccc(Cl)c2)cc(C#N)c1=O	5	40*	104	102	3
CCOCCn1c(COc2ccccc2)nc2ccccc21	12	40*	108	100	3
COC(=O)C1CCc2c(ccc3c2CCCC3)C1=O (stereo not drawn)	2	8	x	x	x
COc1ccc(CN=C2NN=C(c3cccc(OC)c3)CS2)cc1	-10	-4	70	102	-4
CCOc1cc(C(N)=O)cc(Br)c1OC	6	44*	106	115	3
c1ccc2c(c1)CCCN2Cc1nnc2n1CCCCC2	23*	7	96	98	-1
O=C1NC[C@H](Cc2ccccc2)N(C[C@@H]2CCCN2C[C@H](Cc2ccccc2)N2C[C@H](Cc3ccccc3)N(CCc3ccccc3)C(=O)C2=O)C1=O	0	10	x	x	x
COC(=O)c1ccc(CSc2nc3ccccc3c(=O)n2-c2ccccc2)o1	-4	-2	96	102	-2
CC1OC(OCC2OC(Oc3c(-c4ccc(O)cc4)oc4cc(O)cc(O)c4c3=O)C(O)C(O)C2O)C(O)C(O)C1O (stereo not drawn)	22*	20	89	99	1
CCCc1c(-c2cccc(Br)c2)ncn1Cc1ccccc1OC	2	-2	x	x	x
